This is an account of results in PubChem BioAssay AID2685 (National Center for Advancing Translational Sciences (NCATS), 2010).

Screen size: about 320,000 compounds; about 2,100 (0.66%) were called active. Roughly 53% stayed inconclusive and do not appear here. Calls follow the shape of the dose curve; as a rule, active = well fitted inhibition curve with a large enough effect in the signal ratio, with a control signal flat (not every such curve was filed as active); inconclusive = small, poorly fitted or top-dose-only effect, or effect the other way, or a change in a side signal; inactive = flat fitted curve, though single readings scatter; the % refers to the signal ratio. The full list was thinned out, with actives kept by preference.
Potency is read from the fitted curve at half-maximal effect.

A short description of the assay: qHTS Assay for Lipid Storage Modulators in Drosophila S3 Cells.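 As to cell number change: cells counted by Cell Tracker Red CMTPX staining in the red channel.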 As to lipid storage change, negative = inhibition: % is scaled to controls: 0 for no effect and ±100 for the full control effect. To be noted: BODIPY lipid droplet fluorescence, 18-24 h, cells fed with added oleic acid; cell number change: measured here: cell count max response; series mostly up to 46.1 µM; lipid storage change, negative = inhibition: at the top concentration. In outline: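 Drosophila S3 cells loaded with oleic acid (400 uM, as added) and compounds at several concentrations; lipid droplets imaged by 488-nm laser-scanning cytometry, 500–530 nm intensity and object ratio to cell channel. Percent activity normalized to 20 uM Triacsin C.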
In general terms: In qHTS, concentration-response curves come from the screen itself.
On to `Cc1cc(Cl)c2oc(C(=O)N3CCN(C4CCS(=O)(=O)C4)CC3)c(C)c2c1` (stereo unspecified), for which the “lipid storage change, negative = inhibition” value was -12.8% (inactive) and the cell number change was 16.7%. `COc1ccccc1C1=Nn2c(COc3ccccc3)nnc2SC1`: the “lipid storage change, negative = inhibition” value is 8.35% (inactive) and the cell number change is 23.6%. In the case of `CCn1c(SCc2nc3sc(C(=O)O)c(C)c3c(=O)[nH]2)nc2ccccc21`, the Potency was 20.6 µM (active).

With `Cc1ccc(-n2c(O)c(/C=N/n3cnnc3)c3ccccc3c2=O)cc1`, the “lipid storage change, negative = inhibition” value is 5.77% (inactive) and the cell number change came to 9.27%. As to `Cc1oc(C(=O)O)cc1COc1cccc2ccccc12`, the “lipid storage change, negative = inhibition” value is 16.2% (inactive) and the cell number change was 16.3%. The corresponding values for `CCCCNCCCOc1ccc(C)cc1Br` are -0.0338% (inactive) and 10%. The corresponding values for `CC(C)CC(=O)N1CCN(Cc2ccc(Cl)cc2)CC1` are 10.9% (inactive) and 1.4%. Take `COc1ccc(-c2cc(CNC(=O)CN3CCN(C)CC3)on2)cc1`: the Potency is 4.11 µM (active) and the cell number change turned out to be -114%. For `CCOC(=O)C1(Cc2ccccc2)CCN(Cc2cn[nH]c2-c2ccccc2)CC1`, the “lipid storage change, negative = inhibition” value is 14% (inactive) and the cell number change is 4.32%. As for `CCN=C1S/C(=C\c2ccc(Sc3ccc(Cl)cc3)o2)C(=O)N1CC`, the “lipid storage change, negative = inhibition” value is 21.1% (inactive) and the cell number change was -1.66%. Consider `O=C(OCCOCCN=C1NS(=O)(=O)c2ccccc21)c1ccncc1`, for which the “lipid storage change, negative = inhibition” value is -5.87% (inactive) and the cell number change is 0.489%. As to `CCOC(=O)C1=C(C)N(C)C(=O)NC1c1cccc(O)c1` (stereo unspecified), the call was inactive. With `O=c1[nH]c(=O)c2nnc(N/N=C\c3ccc(O)cc3)nc2[nH]1`, the “lipid storage change, negative = inhibition” value was 1.17% (inactive) and the cell number change is -0.285%. On to `Cc1nn(Cc2ccc(C(=O)n3cccn3)o2)c(C)c1Br`, for which the “lipid storage change, negative = inhibition” value is 0.611% (inactive) and the cell number change was found to be -2.33%. For the molecule `O=C(NCCN1C(=O)S/C(=C\c2ccc(Cl)c(Cl)c2)C1=O)C1COc2ccccc2O1` (stereo unspecified), the molecule was classed as inactive. `CN(Cc1ccccc1)C(=O)COc1ccc(N(C)S(=O)(=O)c2ccc(F)cc2)cc1`: the molecule was classed as inactive and the cell number change is -1.11%. With `CC(=O)C1=C(O)C(=O)N(CCc2c[nH]c3ccccc23)C1c1ccc(O)cc1` (stereo unspecified), the “lipid storage change, negative = inhibition” value is -9.82% (inactive) and the cell number change is -2.81%. With `O=C(NCc1ccc2c(c1)OCO2)C1CCCN(S(=O)(=O)c2cccnc2)C1` (stereo unspecified), the result was inactive and the cell number change amounted to 9.61%. The corresponding values for `O=C(NCc1ccc(F)cc1)C1CC(=O)N(CCc2ccccc2)C1` (stereo unspecified) are “inactive” and 15.8%. On to `CC(C)N(C(=O)Cn1c(-c2ccccc2Cl)nc2ccccc21)c1ccccc1`, for which the “lipid storage change, negative = inhibition” value was -6.38% (inactive) and the cell number change was -7.06%. Turning to `COc1cccc(CNC(=O)C2(C)Oc3ccccc3NC2=O)c1` (stereo unspecified), the Potency was 23.1 µM (active) and the cell number change was 10.7%.

`CCCC1(C(=O)OCC)NC(c2ccc(N(C)C)cc2)C2C(=O)N(c3ccc4c(c3)OCCO4)C(=O)C21` (stereo unspecified): the “lipid storage change, negative = inhibition” value is -5.4% (inactive) and the cell number change was 7.42%. The like results for `CC(=O)N(C)c1nc(N)n(-c2ccccc2)n1` were, in that order, 1.59% (inactive) and 17.4%. Turning to `Cn1c2ccccc2c(=O)c2ccc(-c3ccc4c(c3)OCO4)cc21`, the “lipid storage change, negative = inhibition” value is -10.8% (inactive) and the cell number change amounted to -21%. The like results for `O=C(c1ccccc1Cl)N1CCC(c2nc3c(nnn3Cc3ccco3)c(=O)[nH]2)CC1` were, in that order, -9.79% (inactive) and -9.84%. The corresponding values for `COCCNC(=O)Cn1nc(C(F)(F)F)c(Cl)c1C` are -2.82% (inactive) and -6.82%. The like results for `CCOC(=O)c1[nH]c2ccc(Cl)cc2c1NC(=O)c1nonc1C` were, in that order, -7.98% (inactive) and -14.5%.

With `O=c1oc(-c2cccs2)nc2scc(-c3cccs3)c12`, the Potency was 14.6 µM (active) and the cell number change came to -10.7%. In the case of `Cc1ccc(S(=O)(=O)N(CC(=O)O)Cc2ccco2)cc1`, the “lipid storage change, negative = inhibition” value is -18.7% (inactive) and the cell number change was 0.734%. As for `COc1ccc(NC(=O)c2cccc(NC(=O)c3ccccc3)c2)c(OC)c1`, the “lipid storage change, negative = inhibition” value was -15.5% (inactive) and the cell number change is -2.85%. The corresponding values for `COc1ccc(CCNC(=O)CCCOc2cc(=O)n(C)c3ccccc23)cc1OC` are -2.82% (inactive) and 11.7%. The corresponding values for `COC(=O)c1ccc(-c2c(-c3ccccc3)ncc3cc(F)ccc23)cc1` are -6.07% (inactive) and -9.19%. The corresponding values for `O=c1oc(-c2cccc([N+](=O)[O-])c2)nc2ccccc12` are 12% (inactive) and 0.88%.

As for `CCc1ccc(C(=O)c2cnc3ccc(OC)cc3c2N2CCN(CC)CC2)cc1`, the molecule was called inactive and the cell number change worked out at -13.9%. For the molecule `COc1ccccc1/C=C/C(C)=O`, the “lipid storage change, negative = inhibition” value was 0.161% (inactive) and the cell number change amounted to 3.8%. As for `COc1ccc(-n2c(=O)c3ccccc3n(CC(=O)NC3CCCCC3)c2=O)c(OC)c1`, the “lipid storage change, negative = inhibition” value is 21.5% (inactive). For the molecule `O=C(NCC1COc2ccccc2O1)c1cccc(S(=O)(=O)N2CCCCC2)c1` (stereo unspecified), the Potency is 2.06 µM (active) and the cell number change was -15.1%.

In the case of `N#Cc1ccc(CN2CCN(C(=O)CCNS(=O)(=O)c3ccc(F)c(Cl)c3)CC2)cc1`, the Potency was 20.6 µM (active) and the cell number change was -29%.

In the case of `CCCCN1C2CCCC1CC(NC(=O)c1cccc(Cl)c1)C2` (stereo unspecified), the “lipid storage change, negative = inhibition” value was -8.27% (inactive) and the cell number change came out at -7.62%. For the molecule `COc1ccc(CNC(=O)CCC(=O)Nc2nnc(CC(C)C)s2)cc1`, the “lipid storage change, negative = inhibition” value was 0.276% (inactive) and the cell number change was 5.14%. `CC(=C/c1ccco1)/C=N/NC(=O)c1nnn(-c2nonc2N)c1CN(C)C`: the outcome was inactive.

Consider `COc1ccc(NS(=O)(=O)c2ccc(C)c(C(=O)O)c2)cc1`, for which the Potency is 25.9 µM (active) and the cell number change was -20.6%. `Cc1ccc2nc(-c3ccccc3)c(-c3ccccc3)nc2c1`: the “lipid storage change, negative = inhibition” value was 21.7% (inactive) and the cell number change is 8.82%. Consider `COc1ccccc1CNC(=O)COC(=O)c1ccc(C)s1`, for which the Potency was 8.2 µM (active) and the cell number change was 8.78%. The like results for `Cc1cc(=O)oc2cc(Oc3ccc([N+](=O)[O-])cc3[N+](=O)[O-])ccc12` were, in that order, 20.6 µM (active) and -13.4%. As to `COc1ccc([C@H]2CC(=O)C=C(c3ccc(OC)c(F)c3)C2)cc1`, the Potency was 0.731 µM (active) and the cell number change was determined as 1.81%. Turning to `O=C(Cc1ccc(Br)cc1)Nc1cccc(S(=O)(=O)N2CCOCC2)c1`, the molecule was classed as inactive and the cell number change is -12.5%. As to `CC(=O)c1ccc(OCC(=O)OCC(=O)Nc2sccc2C(N)=O)cc1`, the Potency was 3.66 µM (active) and the cell number change was -10.9%.
